Among the data in PubChem BioAssay (NCI) are growth values, retold here.

This is part of a sample that, as a whole, favours compounds with a hit. Of some 83,000 tested, about 20% had one in any assay.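 Each cell line was grown in a 96-well plate and treated with one concentration of compound for 48 hours. Values below 10 were considered active.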 Unmarked numbers belong to inactive results. Activity calls are given as the source filed them. *1 amine or outer side, *2 acyl side, *3 side chain or, on linkers, in order; H or OH if unused. Where a SMILES comes first, the peptide text is derived from it. [ ]: non-standard residue; d: D form. The star is where a group is joined. X5 = CCC(=O)CC1CC(C)CC(C(=O)[*:2])N1[*:1]; X4 = CCCCCCCCC(C)C(=O)*; Aib = CC(C)(N)C(=O)O; X6 = CC(CN(C)CCO)N*

For this assay, the system named is ACHN renal. The experiment in a line: NCI-60 one-dose screen, 48 h (100 = growth as untreated, 0 = no growth, -100 = all killed). The note with it: 10 µM unless noted. On the procedure:
Growth inhibition of the ACHN human tumor cell line is measured as a screen for anti-cancer activity. Cells are grown in 96 well plates and exposed to the test compound for 48 hours. Compounds are tested at a single concentration, which is 10^-5 M for most compounds. The reported endpoint is percent growth (GI% or GIPRCNT), where numbers from 0 - 100% represent growth inhibition, and numbers from -100% - 0 represent cell death. For example, a value of 40 represents 60% growth inhibition. A value of 0 means no net growth occurred over the course of the experiment. A value of -40 indicates 40% of cells at the beginning of the experiment died by the end of the experiment. A value of -100 means all cells are dead at the end of the experiment.
NCI-60 Human Tumor Cell Lines Screen was performed using the standard one-dose NCI protocol, which is described in more detail at https://dtp.cancer.gov/discovery_development/nci-60/default.htm.
Compounds with GIPRCNT values below 10 were considered active. Activity score was based on GIPRCNT using the following formula: […]
Score is 0 for GIPRCNT values of 100 or above, 50 for GIPRCNT values of 0, and 100 for GIPRCNT values of -100.
Turning to `Oc1c(Cl)cc(Cl)cc1C(c1cc(Cl)cc(Cl)c1O)C(Cl)(Cl)Cl`, the growth was -19.7% (active).
In the case of `O=C1C(=O)c2cc([N+](=O)[O-])ccc2-c2ccccc21`, the growth is -99.3% (active).
With `O=C(Cc1nc2cc(Cl)c(Cl)cc2nc1CC(=O)c1cccnc1)c1cccnc1`, the growth is 60.9%.
Under `Nc1nc(-c2ccccc2)nc(N)c1N=O` stands 58.9%; under `[Cl-].[Rh+3].c1ccc(-c2ccnc3c2ccc2c(-c4ccccc4)ccnc23)cc1.c1ccc(-c2ccnc3c2ccc2c(-c4ccccc4)ccnc23)cc1.c1ccc(-c2ccnc3c2ccc2c(-c4ccccc4)ccnc23)cc1`, 93.6%.
As for `CC12CCC(O)CC1=CCC1C2CCC2(C)C3=NN=CC3CC12` (stereo not given), the growth is 97.7%.
As to `CCCCCCCCCCCC[S+](C)CC(=O)[O-]` (stereo not given), the growth is 61.4%.
As for `CN(C)CC(C)(CN(C)C)C(=O)/C=C/c1c(Cl)cccc1Cl`, the figure is -100% (active); as for `CCN(CC)CCNc1ccc([N+](=O)[O-])c2sc3ccccc3c(=O)c12`, 6.41% (active).
In the case of `O=C1C=Cc2ccccc2/C1=C/c1nc(-c2ccccc2)oc1O`, the growth was 81.9%.
In the case of `S=c1[nH]c2cc(Cl)ccc2s1`, the growth is 95.2%.
Under `O=C(CBr)c1ccc(OC(=O)c2ccccc2)cc1` stands 97.5%; under `CCCCCCCCCCCCNCCCc1ccccc1`, 78.1%.
Under `NNc1ccc(Cl)cc1Cl` stands 54.7%.
Turning to `C(=N\Nc1ccc2ccccc2n1)/c1ccccn1`, the growth is 7.28% (active).
Turning to `O=C(c1ccccc1)C(Br)[N+](=O)[O-]` (stereo not given), the growth is 86.8%.
`OC(Cc1cc(CC(O)(C(F)(F)F)C(F)(F)F)nc(CC(O)(C(F)(F)F)C(F)(F)F)c1)(C(F)(F)F)C(F)(F)F`: the growth was 0.867% (active).
As for `COc1cc([C@@H]2c3cc4c(cc3[C@H](OC3OC5COC(c6ccccc6)OC5C(O)C3O)[C@H]3COC(=O)[C@H]23)OCO4)cc(OC)c1OC` (stereo not given in full), the figure is 32.6%; as for `O=C1/C(=C/c2ccccc2)CCC/C1=C\c1ccccc1`, 95.6%.
Turning to `CCCCCCCCCCCC(=O)OC(C)C(=O)NCCCC` (stereo not given), the growth was 116%.
Under `CCCCC(CCc1ccc([N+](=O)[O-])cc1)(C(C)=O)C(=O)OCC` (stereo not given) stands 114%; under `O=C(c1ccccc1)C(O)C(Br)(CBr)c1ccccc1` (stereo not given), 93.2%; under `O=C(O)c1ccc2c(c1)C(=O)c1ccccc1C2=O`, 103%.
Regarding `CCCCCCCCCCCC1N=C(N)N=C(N)N1c1cccc(Br)c1` (stereo not given), the growth was 25.3%.
Under `CCCCCCCCC(C)C(=O)N1CCCC1C(=O)N1C(CC(=O)CC)CC(C)CC1C(=O)NC(C)C(=O)NC(C)(C)C(=O)NC(C)(C)C(=O)NC(C(=O)NC(C)C(=O)NC(C)(C)C(=O)NC(C)(C)C(=O)NC(C)CN(C)CCO)C(C)CC` (stereo not given) (X4-P[X5]A[Aib][Aib]IA[Aib][Aib]-X6; configuration not given here) stands -54.5% (active); under `CCCCCCCCC(=O)OCCCC(CCC(CCC1CCCO1)OC(=O)CCCCCCCC)OC(=O)CCCCCCCC` (stereo not given), 107%.
As for `CCCCCCCCCCCCCCCCCC1=NCCCN1CCO`, the figure is 112%; as for `CC[n+]1ccc(Nc2ccc(NC(=O)c3ccc(Nc4cc[n+](CC)c5ccc([N+](=O)[O-])cc45)cc3)cc2)cc1`, 96.9%; as for `CN(C)CCSC1=Nc2ccc(Cl)cc2C(c2ccccc2Cl)N(C)C1` (stereo not given), 74.2%.
In the case of `Cc1nnc(N/N=C/c2ccc([N+](=O)[O-])o2)[nH]c1=O`, the growth was -50.8% (active).
As for `Oc1ccc(Nc2ccc3ccccc3c2)cc1`, the figure is 18.5%; as for `CCCCCCCCCCCCCCCC[N+]1(C)CCCC1c1cccnc1` (stereo not given), 85.6%; as for `Cc1cc(Br)c2nsnc2c1[N+](=O)[O-]`, 36.2%.
Under `O=C1C=CC(=O)N1c1cccc2c1CCCC2` stands 79.3%.
Regarding `C1=C(c2ccccc2)c2ccccc2C1`, the growth is 81.7%.
Under `NC(=S)Nc1ccc2c(c1)Cc1ccccc1-2` stands 91.7%; under `COC(=O)c1nc(=S)[nH]c(C(=O)OC)c1C(=O)c1ccc(Cl)c(Cl)c1`, 114%; under `COc1ccc(C(OCC2OC(n3ccc(NC(=O)c4ccccc4)nc3=O)C(O)C2O)(c2ccccc2)c2ccccc2)cc1` (stereo not given), 47.3%.
Take `Oc1ccc2ccccc2c1N=Nc1ccccn1`: the growth was 11.9%.
Under `CCN(CC)c1ccc(/C=C\C(=O)c2ccc(NC(C)=O)cc2)cc1` stands 61.4%.
